ALOX12 inh – blocks human arachidonate 12S-lipoxygenase; P18054; purified 12hLO, xylenol orange hydroperoxide absorbance; Potency, µM (top dose mostly 108 µM), usual class: inhibitors; 1.1% of 580,000 active; AID 1671190
Target sequence (P18054 whole entry, looked up): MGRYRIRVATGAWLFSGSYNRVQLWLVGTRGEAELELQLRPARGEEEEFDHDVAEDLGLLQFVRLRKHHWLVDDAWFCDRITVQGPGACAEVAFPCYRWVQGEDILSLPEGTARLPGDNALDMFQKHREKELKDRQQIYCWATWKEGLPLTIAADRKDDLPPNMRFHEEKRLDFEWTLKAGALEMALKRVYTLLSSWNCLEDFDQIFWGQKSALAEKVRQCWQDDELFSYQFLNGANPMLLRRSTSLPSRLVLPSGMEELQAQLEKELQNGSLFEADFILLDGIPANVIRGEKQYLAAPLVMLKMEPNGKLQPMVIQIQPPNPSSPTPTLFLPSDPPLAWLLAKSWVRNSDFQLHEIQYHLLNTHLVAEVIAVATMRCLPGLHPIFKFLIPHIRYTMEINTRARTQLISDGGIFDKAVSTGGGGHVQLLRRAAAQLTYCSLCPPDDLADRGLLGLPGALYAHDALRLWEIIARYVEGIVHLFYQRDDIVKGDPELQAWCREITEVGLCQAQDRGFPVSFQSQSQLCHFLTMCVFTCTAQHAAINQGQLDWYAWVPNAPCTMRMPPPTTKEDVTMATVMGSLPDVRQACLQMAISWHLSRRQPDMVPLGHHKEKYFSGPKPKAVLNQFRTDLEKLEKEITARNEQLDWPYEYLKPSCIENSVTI
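Hydroperoxide product was detected by ferrous iron/xylenol orange as the 573 to 405 nm absorbance ratio. Arachidonic acid at 40 uM (final) was turned over for 30 min at room temperature by 150 nM human 12hLO, pH 7.0 Hepes buffer, after 15 min compound preincubation.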
HT1080 IDH1KD tx – HT-1080 IDH1 knockdown cell toxicity (counter line); HT-1080 IDH1 knockdown viability, ATP luminescence, 48 h; Potency, µM (highest dose often 46.1 µM), most hits filed as cytotoxic; 2% of 360,000 active
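% activity derives from luminescence (CellTiter-Glo), normalised to DMSO and no-cell wells. HT-1080-IDH1KD cells, 750/well, had 48 h compound exposure at 37 °C.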
DT40 TDP1 CPT – DT40-hTDP1 cell growth loss with CPT. chicken DT40 Tdp1-/-;hTDP1 cells + 20 nM CPT, ATP luminescence, 48 h. Potency, µM (highest dose often 46.2 µM), most hits filed as inhibitors. 12% of 420,000 active. AID 686979; further: nearly all actives have a fitted effect of over 55% in size
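Chicken DT40 Tdp1-/- cells complemented with human TDP1, 400 cells/well, exposed to compounds plus 20 nM camptothecin for at least 48 h at 37 C; viability read as ATP content by CellTiter-Glo luminescence.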
IL-1B inflam inh – inhibitors of inflammasome signaling (IL-1 beta secretion); activity change, % at 57.5 µM; 4.7% of 360,000 active; THP-1 LPS/ATP IL-1B secretion, AlphaLISA, 16 h; active compounds read low; in the data active means activity change below about -50%; inconclusive means mostly about -30% to -49%
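THP-1 cells pretreated 1 hr with compounds (up to 57.5 uM final), then stimulated with LPS (250 ng/mL final) plus ATP (1.25 mM final); secreted IL-1B measured by AlphaLISA after 16 hr, decreased signal indicating inhibition.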
DT40 TDP1 no CPT – qHTS for Inhibitors of human tyrosyl-DNA phosphodiesterase 1 (TDP1): qHTS in cells in absence of CPT; 15% of 420,000 active; DT40 Tdp1-/- hTDP1 cells, no CPT, ATP luminescence, 48 h; Potency, µM (doses to about 46.2 µM), actives largely listed as inhibitors; further: nearly all actives have a fitted effect of over 55% in size
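Seeded 400 DT40-hTDP1 cells/well (vehicle DMSO, no 20 nM CPT); pinned compounds; ≥48 hr at 37 °C; CellTiter-Glo luminescence as viability measure.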
HT1080-NT tox – kills 2HG-producing HT-1080-NT fibrosarcoma cells; HT-1080-NT fibrosarcoma viability, CellTiter-Glo ATP luminescence, 48 h; Potency, µM (highest dose often 46.1 µM), usual class: cytotoxic; 1.6% of 360,000 active; AID 686970;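 further: NT is the 2HG producing partner of a matched IDH1 knockdown line; nearly all actives have a fitted effect of over 55% in size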
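750 cells/well, RPMI + 5% FBS; 2 h settle, compound pin-transfer, 48 h at 37 degrees C. CellTiter-Glo 10 min RT, luminescence. Normalized to DMSO and media-only wells.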
Hits are given with their value. This is one part of a sample in which hits are shown more often than they occur. Unless noted, the call rests on the fitted dose curve; in most records, active means well fitted curve in the direction sought with a large enough effect; inconclusive means small, poorly fitted or top-dose-only effect, or another doubt; inactive means no such curve, though single readings can be large; an effect the other way counts as inactive or inconclusive.

Cc1nc(Cl)sc1C(=O)Nc1ccc(C(F)(F)F)cc1 was read as ALOX12 inh inactive, HT1080 IDH1KD tx inactive, DT40 TDP1 CPT inactive, IL-1B inflam inh -65, DT40 TDP1 no CPT inactive and HT1080-NT tox inactive.
`O=C(NCc1ccccc1CN1CCCC1)c1ccc(OCc2cscn2)cc1` gave ALOX12 inh inactive, HT1080 IDH1KD tx inactive, DT40 TDP1 CPT inactive, IL-1B inflam inh inactive, DT40 TDP1 no CPT inactive and HT1080-NT tox inactive.
`CC(=O)N1CCc2cc(S(=O)(=O)CCC(=O)N3CCN(c4ccccc4F)CC3)ccc21` gave ALOX12 inh inactive, HT1080 IDH1KD tx inactive, DT40 TDP1 CPT inconclusive, IL-1B inflam inh inactive, DT40 TDP1 no CPT inactive and HT1080-NT tox inactive.
Screening CC(C)(C)c1ccc(CN2CCN(C(c3ccccc3)c3ccc(Cl)cc3)CC2)cc1 (stereo not given) returned DT40 TDP1 CPT 13µM and DT40 TDP1 no CPT 24µM.
Screening O=C1CC(c2noc(-c3ccc(F)cc3)n2)CN1c1ccc(Cl)cc1 (stereo not given) returned ALOX12 inh inactive.
N#Cc1ccccc1S(=O)(=O)N1CCN(c2nc(-c3cccs3)nc3ccccc23)CC1 was read as HT1080 IDH1KD tx inactive, DT40 TDP1 CPT 16µM, DT40 TDP1 no CPT 7.9µM and HT1080-NT tox inactive.
For O=C(O)c1ccc(/C=C/c2nc3ccccc3c(=O)[nH]2)cc1 the results were ALOX12 inh inactive, HT1080 IDH1KD tx inactive, DT40 TDP1 CPT inactive, IL-1B inflam inh inactive, DT40 TDP1 no CPT inactive and HT1080-NT tox inactive.
For Cc1ccc(NC(=O)c2cc(N3C(=O)C=CC3=O)ccc2N2CCOCC2)cc1Cl the results were ALOX12 inh 13µM, HT1080 IDH1KD tx 16µM, DT40 TDP1 CPT 4.1µM, IL-1B inflam inh -57, DT40 TDP1 no CPT 3.7µM and HT1080-NT tox inactive.
`CCOc1ccc(NS(=O)(=O)c2ccc3[nH]cc(C(=O)NC(C)CC)c(=O)c3c2)cc1` (stereo not given) gave ALOX12 inh inactive, HT1080 IDH1KD tx inactive, DT40 TDP1 CPT inconclusive, IL-1B inflam inh inactive, DT40 TDP1 no CPT 21µM and HT1080-NT tox inactive.
`CCOc1ccccc1N1CCN(C(=O)Nc2ccc(F)c(Cl)c2)CC1` gave ALOX12 inh inactive, HT1080 IDH1KD tx inactive, DT40 TDP1 CPT inconclusive, IL-1B inflam inh inactive, DT40 TDP1 no CPT 23.1µM and HT1080-NT tox inactive.
For CCc1noc(C)c1C(=O)Nc1nc(-c2ccc(OC)cc2)cs1 the results were ALOX12 inh inactive, HT1080 IDH1KD tx inactive, DT40 TDP1 CPT inconclusive, IL-1B inflam inh inactive, DT40 TDP1 no CPT 13µM and HT1080-NT tox inactive.
Screening CCCC(C)C(=O)Nc1ncc(S(=O)(=O)c2ccc([N+](=O)[O-])cc2)s1 (stereo not given) returned ALOX12 inh inactive, HT1080 IDH1KD tx inactive, DT40 TDP1 CPT 15µM, IL-1B inflam inh inactive, DT40 TDP1 no CPT inconclusive and HT1080-NT tox inactive.
CCOCCOc1cc(NCc2ccccc2)c2ncn(C(C)C)c2c1 was read as ALOX12 inh inconclusive, HT1080 IDH1KD tx inactive, DT40 TDP1 CPT inconclusive, IL-1B inflam inh inactive, DT40 TDP1 no CPT inconclusive and HT1080-NT tox inactive.
`CC(O)/C=C/c1cccc[n+]1C` (stereo not given) gave ALOX12 inh 18µM, HT1080 IDH1KD tx inconclusive, DT40 TDP1 CPT inactive, IL-1B inflam inh inactive, DT40 TDP1 no CPT inactive and HT1080-NT tox inactive.
Cc1ccc(C(=O)OCc2nc(N)c3ccccc3n2)cc1 was read as ALOX12 inh inactive.
For COC(=O)c1cccc(NC(=O)CC2C(=O)NCCN2C(=O)Nc2cc(C)cc(C)c2)c1 (stereo not given) the results were ALOX12 inh inactive, HT1080 IDH1KD tx inactive, DT40 TDP1 CPT inactive, IL-1B inflam inh -62, DT40 TDP1 no CPT inactive and HT1080-NT tox inactive.
CCOC(=O)C1=CCC(c2ccccc2)N(S(=O)(=O)c2ccccc2C)C1 (stereo not given) was read as ALOX12 inh inactive, HT1080 IDH1KD tx inactive, DT40 TDP1 CPT inconclusive, IL-1B inflam inh inactive, DT40 TDP1 no CPT 23µM and HT1080-NT tox inactive.
Screening CC(=O)N1CCCN(c2ccc(-c3nc(-c4ccccc4F)no3)cn2)CC1 returned ALOX12 inh inactive.
Screening CCC(c1cccs1)N1C(=O)[C@H]2CN(S(=O)(=O)c3ccc(Cl)cc3)C[C@H]2C1=O (stereo not given in full) returned ALOX12 inh inactive.
`CCCCc1c2c(nn1-c1cc(Cl)ccc1OC)CCCC2=O` gave ALOX12 inh inactive.
Screening Cc1ccc(-c2cc(-c3ccccc3Cl)[nH]n2)c(O)c1 returned ALOX12 inh inconclusive, HT1080 IDH1KD tx 11µM, DT40 TDP1 CPT inconclusive, IL-1B inflam inh inactive, DT40 TDP1 no CPT inconclusive and HT1080-NT tox inconclusive.
CCN(C(=O)CSc1nnc(-c2ccc(Cl)cc2)o1)c1ccccc1 was read as ALOX12 inh inactive, DT40 TDP1 CPT inconclusive and DT40 TDP1 no CPT 21µM.
`CS(=O)(=O)N(CCc1ccccc1)CC(=O)N1CCN(c2ccc(F)cc2)CC1` gave ALOX12 inh inactive, HT1080 IDH1KD tx inactive, DT40 TDP1 CPT inconclusive, IL-1B inflam inh inactive, DT40 TDP1 no CPT 23.1µM and HT1080-NT tox inactive.
For Cc1ccc(F)cc1S(=O)(=O)N[C@@H]1CN(c2ncccn2)C[C@H]1CN(C)C the results were ALOX12 inh inactive.
For CCC1CC2(C)NC(=O)c3c(sc4c3CC(C)(C)OC4)N2C1=O (stereo not given) the results were ALOX12 inh inconclusive, HT1080 IDH1KD tx inactive, DT40 TDP1 CPT inconclusive, IL-1B inflam inh inactive, DT40 TDP1 no CPT 20.6µM and HT1080-NT tox inactive.
`CC(=O)N1CCN(S(=O)(=O)c2cccc(C(=O)N(Cc3ccccc3)c3ccc(C)cc3)c2)CC1` gave ALOX12 inh inactive, HT1080 IDH1KD tx inactive, DT40 TDP1 CPT inconclusive, IL-1B inflam inh inactive, DT40 TDP1 no CPT inconclusive and HT1080-NT tox inactive.
For COc1ccc(CNC(=O)Cn2c(=O)nc(-c3ccccc3)c3ccccc32)cc1OC the results were ALOX12 inh inactive, DT40 TDP1 CPT inconclusive and DT40 TDP1 no CPT 16µM.
Screening COc1ccccc1CNc1cc(-c2ccccc2OC)ncn1 returned ALOX12 inh inactive, DT40 TDP1 CPT 4.6µM and DT40 TDP1 no CPT 2.9µM.
`CCC(=O)Nc1ccc(C=C(C(C)=O)C(C)=O)cc1` gave ALOX12 inh inconclusive, HT1080 IDH1KD tx inactive, DT40 TDP1 CPT inconclusive, IL-1B inflam inh inactive, DT40 TDP1 no CPT inconclusive and HT1080-NT tox inactive.
CCc1ccc(S(=O)(=O)[C@H]2CS(=O)(=O)C[C@@H]2N2CCN(c3ncccn3)CC2)cc1 was read as ALOX12 inh inactive.
